The values below come from PubChem BioAssay (EPA / NIEHS).

What all share (conditions): mRNA level, 48 h; actives raise or lower the signal
Read-out in assay [1]: Tumor necrosis factor receptor superfamily member 6 (Homo sapiens) (UniProt P25445)
Put plainly: LTEA_HepaRG_FAS: Life Technologies and Expression Analysis (LTEA) Assay for Fas cell surface death receptor (FAS) using HepaRG (AID 2283447). The essentials: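 FAS transcript level was measured by TaqMan qRT-PCR against three housekeeping genes after 48 h chemical exposure. Cells were HepaRG, 0.5% DMSO vehicle, with a top concentration of 100 uM and half-log dilutions over eight points, in duplicate.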

Read-out in assay [2]: Fatty acid synthase (Homo sapiens) (UniProt P49327)
Put plainly: LTEA_HepaRG_FASN: Life Technologies and Expression Analysis (LTEA) Assay for Fatty Acid Synthase (FASN) using HepaRG (AID 2283448). The essentials:
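FASN transcript measured by TaqMan qRT-PCR, normalised to three housekeeping genes, after 48 h chemical exposure of HepaRG cells. Eight-point half-log series from 100 uM in 0.5% DMSO, duplicates; gain or loss fitted against vehicle.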

Read-out in assay [3]: Cyclin Dependent Kinase Inhibitor 1A (CDKN1A), CDKN1A (gene 1026)
Description: LTEA_HepaRG_CDKN1A: Life Technologies and Expression Analysis (LTEA) Assay for Cyclin Dependent Kinase Inhibitor 1A (CDKN1A) using HepaRG (AID 2283450). The essentials: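 Differentiated HepaRG cells in serum-free induction medium, exposed 48 h in duplicate to eight half-log concentrations up to 100 uM in 0.5% DMSO. mRNA measured by TaqMan qRT-PCR, normalized to ACTB, GAPDH, POLR2A; bidirectional fit versus DMSO.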

Read-out in assay [4]: Cyclin D1 (CCND1), CCND1 (gene 595)
Put plainly: LTEA_HepaRG_CCND1: Life Technologies and Expression Analysis (LTEA) Assay for Cyclin D1 (CCND1) using HepaRG (AID 2283451).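 For AC50: TaqMan qRT-PCR transcript level normalised to ACTB GAPDH and POLR2A housekeeping genes.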 The essentials: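 Differentiated HepaRG cells exposed 48 h in serum-free induction medium to eight half-log concentrations from 100 uM top, 0.5% DMSO, duplicates. CCND1 mRNA measured by Fluidigm TaqMan qRT-PCR, normalised to ACTB, GAPDH, POLR2A; bidirectional fit.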

Read-out in assay [5]: flavin-containing dimethylaniline monooxygenases 3 (FMO3), FMO3 (gene 2328)
Put plainly: LTEA_HepaRG_FMO3: Life Technologies and Expression Analysis (LTEA) Assay for flavin-containing dimethylaniline monooxygenases 3 (FMO3) using HepaRG (AID 2283453). The essentials:
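FMO3 transcript quantified by TaqMan qRT-PCR against three housekeeping genes after 48 h chemical exposure of HepaRG cells. Eight-point half-log series, top 100 uM, 0.5% DMSO vehicle; phenobarbital 1mM induction control; up- or down-regulation fitted.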

Read-out in assay [6]: Cytochrome P450 (CYP1A1), CYP1A1 (gene 1543)
Description: LTEA_HepaRG_CYP1A1: Life Technologies and Expression Analysis (LTEA) Assay for Cytochrome P450 (CYP1A1) using HepaRG (AID 2283454). The essentials:
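Differentiated human HepaRG cells, after 48 h plating, exposed in duplicate for 48 h in serum-free induction medium to 8 half-log concentrations up to 100 uM in 0.5% DMSO. CYP1A1 mRNA by qRT-PCR, normalized to ACTB/GAPDH/POLR2A; bidirectional fit versus DMSO.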

Read-out in assay [7]: CFLAR gene, CFLAR (gene 8837)
Put plainly: LTEA_HepaRG_CFLAR: Life Technologies and Expression Analysis (LTEA) Assay for CFLAR gene using HepaRG (AID 2283455). The essentials:
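Transcript level by qRT-PCR (normalized to ACTB, GAPDH and POLR2A) after 48 h chemical exposure of HepaRG cells, top concentration 100 uM with half-log steps, 0.5% DMSO vehicle, duplicates; fitted bidirectionally against DMSO baseline.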

Read-out in assay [8]: Forkhead box O3 (FOXO3), FOXO3 (gene 2309)
Put plainly: LTEA_HepaRG_FOXO3: Life Technologies and Expression Analysis (LTEA) Assay for Forkhead box O3 (FOXO3) using HepaRG (AID 2283459). The essentials:
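FOXO3 transcript measured by qRT-PCR (normalized to ACTB, GAPDH, POLR2A) after 48 h exposure of HepaRG cells in serum-free induction medium. Duplicates, eight half-log concentrations up to 100 uM, 0.5% DMSO; gain or loss fitted against DMSO.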

Read-out in assay [9]: ABC Transporter (ABCB1), ABCB1 (gene 5243)
Put plainly: LTEA_HepaRG_ABCB1: Life Technologies and Expression Analysis (LTEA) Assay for ABC Transporter (ABCB1) using HepaRG (AID 2283460). The essentials: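 ABCB1 transcript level measured by TaqMan qRT-PCR against three housekeeping genes after 48 h chemical exposure of differentiated HepaRG cells. Top concentration 100 uM, half-log steps, eight points, 0.5% DMSO vehicle; bidirectional fit relative to DMSO.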

Read-out in assay [10]: growth arrest and DNA damage 45 (GADD45B), GADD45B (gene 4616)
Put plainly: LTEA_HepaRG_GADD45B: Life Technologies and Expression Analysis (LTEA) Assay for growth arrest and DNA damage 45 (GADD45B) using HepaRG (AID 2283461). The essentials: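 Differentiated human HepaRG cells in serum-free induction medium exposed 48 h in duplicate to eight concentrations, top 100 uM, half-log steps, 0.5% DMSO. GADD45B mRNA by TaqMan qRT-PCR, normalized to ACTB, GAPDH, POLR2A; bidirectional fit versus DMSO.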

Read-out in assay [11]: ABC Transporter (ABCB11), ABCB11 (gene 8647)
Description: LTEA_HepaRG_ABCB11: Life Technologies and Expression Analysis (LTEA) Assay for ABC Transporter (ABCB11) using HepaRG (AID 2283463). The essentials:
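ABCB11 transcript levels quantified by TaqMan qRT-PCR against three housekeeping genes after 48 h chemical exposure of HepaRG cultures. Concentrations up to 100 uM in half-log steps, 0.5% DMSO vehicle; both induction and suppression scored.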

Read-out in assay [12]: Cyclin D2 (CCND2), CCND2 (gene 894)
Description: LTEA_HepaRG_CCND2: Life Technologies and Expression Analysis (LTEA) Assay for Cyclin D2 (CCND2) using HepaRG (AID 2283449). The essentials:
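CCND2 transcript levels, quantified by qRT-PCR and normalised to three housekeeping genes, were fitted bidirectionally against 0.5% DMSO. HepaRG cultures were dosed 48 h in duplicate with an 8-point half-log series up to 100 uM.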

Read-out in assay [13]: Forkhead box O1 (FOXO1), FOXO1 (gene 2308)
Description: LTEA_HepaRG_FOXO1: Life Technologies and Expression Analysis (LTEA) Assay for Forkhead box O1 (FOXO1) using HepaRG (AID 2283456). The essentials:
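FOXO1 transcript quantified by qRT-PCR after 48 h chemical exposure (top 100 uM, half-log steps, 0.5% DMSO) of HepaRG cells, housekeeping-normalized (ACTB/GAPDH/POLR2A). Changes fitted in both directions relative to vehicle.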

Read-out in assay [14]: catalase (CAT), CAT (gene 847)
Put plainly: LTEA_HepaRG_CAT: Life Technologies and Expression Analysis (LTEA) Assay for catalase (CAT) using HepaRG (AID 2283452). The essentials:
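Expression of CAT was quantified by TaqMan qRT-PCR with ACTB/GAPDH/POLR2A normalization after 48 h chemical exposure of HepaRG. Eight-point half-log series, top 100 uM, in 0.5% DMSO; gain or loss fitted against vehicle.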

Read-out in assay [15]: growth arrest and DNA damage 45 (GADD45A), GADD45A (gene 1647)
Put plainly: LTEA_HepaRG_GADD45A: Life Technologies and Expression Analysis (LTEA) Assay for growth arrest and DNA damage 45 (GADD45A) using HepaRG (AID 2283458). The essentials:
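GADD45A expression was measured by TaqMan qRT-PCR against three housekeeping genes (ACTB, GAPDH, POLR2A) after 48 h treatment of HepaRG cells. Eight-point half-log series up to 100 uM in 0.5% DMSO, run in duplicate.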

Read-out in assay [16]: ABC Transporter (ABCC3), ABCC3 (gene 8714)
Put plainly: LTEA_HepaRG_ABCC3: Life Technologies and Expression Analysis (LTEA) Assay for ABC Transporter (ABCC3) using HepaRG (AID 2283462). The essentials: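 Differentiated human HepaRG cells exposed 48 h in serum-free induction medium, 0.5% DMSO vehicle, 8-point half-log series to 100 uM in duplicate. ABCC3 mRNA by qRT-PCR, normalised to ACTB, GAPDH, POLR2A; bidirectional fit vs DMSO.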

Structures are written as SMILES. Activity calls are given as the source filed them. Rule for the calls: active = hit-call score of the fitted dose curve at least 0.9, where 1 is the maximum; inactive = score below 0.9.

Fatty acid synthase (Homo sapiens), sequence (P49327 whole entry, looked up): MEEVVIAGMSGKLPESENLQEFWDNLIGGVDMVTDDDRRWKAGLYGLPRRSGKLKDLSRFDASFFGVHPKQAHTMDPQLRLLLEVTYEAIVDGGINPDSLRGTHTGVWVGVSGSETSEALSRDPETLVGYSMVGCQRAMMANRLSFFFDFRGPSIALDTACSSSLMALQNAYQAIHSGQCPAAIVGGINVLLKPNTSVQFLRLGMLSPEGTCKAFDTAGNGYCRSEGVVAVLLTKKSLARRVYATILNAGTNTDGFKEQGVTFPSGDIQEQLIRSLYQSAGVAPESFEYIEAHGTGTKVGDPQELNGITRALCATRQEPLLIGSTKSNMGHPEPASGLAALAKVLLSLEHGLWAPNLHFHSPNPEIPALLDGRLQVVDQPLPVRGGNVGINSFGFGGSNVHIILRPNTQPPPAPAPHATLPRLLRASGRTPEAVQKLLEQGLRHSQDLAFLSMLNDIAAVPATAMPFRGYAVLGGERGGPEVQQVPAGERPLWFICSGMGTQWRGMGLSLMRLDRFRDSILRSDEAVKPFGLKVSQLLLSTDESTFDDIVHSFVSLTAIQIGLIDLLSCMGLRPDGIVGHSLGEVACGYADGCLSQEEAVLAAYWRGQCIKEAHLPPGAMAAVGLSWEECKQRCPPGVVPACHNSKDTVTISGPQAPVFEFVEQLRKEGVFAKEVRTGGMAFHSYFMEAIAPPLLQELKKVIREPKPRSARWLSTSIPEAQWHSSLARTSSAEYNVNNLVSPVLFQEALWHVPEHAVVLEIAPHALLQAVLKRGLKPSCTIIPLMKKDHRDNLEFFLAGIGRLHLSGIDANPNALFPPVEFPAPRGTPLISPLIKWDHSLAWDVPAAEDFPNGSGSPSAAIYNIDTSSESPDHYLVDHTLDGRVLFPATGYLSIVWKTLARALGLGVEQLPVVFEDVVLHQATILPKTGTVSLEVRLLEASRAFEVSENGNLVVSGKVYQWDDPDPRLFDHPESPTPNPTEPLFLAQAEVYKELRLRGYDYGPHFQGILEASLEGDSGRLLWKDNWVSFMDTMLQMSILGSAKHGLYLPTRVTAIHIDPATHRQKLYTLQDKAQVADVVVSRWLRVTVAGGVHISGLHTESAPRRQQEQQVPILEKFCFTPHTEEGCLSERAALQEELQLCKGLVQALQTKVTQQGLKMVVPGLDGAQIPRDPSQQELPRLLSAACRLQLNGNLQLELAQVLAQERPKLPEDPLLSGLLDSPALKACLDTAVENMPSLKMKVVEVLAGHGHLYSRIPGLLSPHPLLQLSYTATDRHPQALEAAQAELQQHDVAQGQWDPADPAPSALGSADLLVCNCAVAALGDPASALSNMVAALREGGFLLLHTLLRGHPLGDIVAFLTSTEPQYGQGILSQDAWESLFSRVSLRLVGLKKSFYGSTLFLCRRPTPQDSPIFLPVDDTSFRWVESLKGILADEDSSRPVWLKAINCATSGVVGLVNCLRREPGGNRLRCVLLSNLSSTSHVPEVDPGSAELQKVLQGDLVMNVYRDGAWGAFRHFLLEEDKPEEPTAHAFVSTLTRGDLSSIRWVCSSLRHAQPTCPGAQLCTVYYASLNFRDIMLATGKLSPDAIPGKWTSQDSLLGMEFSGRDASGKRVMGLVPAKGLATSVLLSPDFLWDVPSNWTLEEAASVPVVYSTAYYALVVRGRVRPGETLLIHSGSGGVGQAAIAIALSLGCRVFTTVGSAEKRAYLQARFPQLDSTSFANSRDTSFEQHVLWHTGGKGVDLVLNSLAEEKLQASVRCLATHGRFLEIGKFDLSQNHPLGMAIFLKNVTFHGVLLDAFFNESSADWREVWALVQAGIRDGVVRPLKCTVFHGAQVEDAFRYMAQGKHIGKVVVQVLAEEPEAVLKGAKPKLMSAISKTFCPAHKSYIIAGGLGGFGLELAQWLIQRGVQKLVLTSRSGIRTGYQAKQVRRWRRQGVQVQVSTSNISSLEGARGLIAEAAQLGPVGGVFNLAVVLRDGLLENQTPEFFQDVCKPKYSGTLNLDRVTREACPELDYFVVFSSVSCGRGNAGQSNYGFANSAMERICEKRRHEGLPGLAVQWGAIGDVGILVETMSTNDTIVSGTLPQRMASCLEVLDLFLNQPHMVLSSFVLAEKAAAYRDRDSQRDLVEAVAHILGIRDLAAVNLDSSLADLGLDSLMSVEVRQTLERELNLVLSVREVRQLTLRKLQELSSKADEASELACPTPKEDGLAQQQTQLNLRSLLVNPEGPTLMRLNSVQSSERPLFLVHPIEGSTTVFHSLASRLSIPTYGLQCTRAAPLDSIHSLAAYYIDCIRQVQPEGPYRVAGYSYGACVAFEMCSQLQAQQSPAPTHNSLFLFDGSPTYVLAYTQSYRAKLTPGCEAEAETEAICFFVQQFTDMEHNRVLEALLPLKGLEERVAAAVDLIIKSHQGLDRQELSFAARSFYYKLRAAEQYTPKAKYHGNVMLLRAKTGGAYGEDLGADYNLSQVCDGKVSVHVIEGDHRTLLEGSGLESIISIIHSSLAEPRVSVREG

The AC50 is the midpoint of the concentration-response curve, whichever way the signal moves. Take `O=C(O)C1(C(=O)Nc2ccc(Cl)cc2Cl)CC1`: the outcome in assay [1], in assay [3], in assay [7], in [8] and in assay [10] was inactive. Moreover, the AC50 in assay [2] was 69.8 µM (active); in assay [4], 83.3 µM (active); in assay [5], 67 µM (active); in [6], 50 µM (active); in assay [9] it was 50 µM (active); in assay [11], 61 µM (active).

Take `COc1c(Cl)ccc(Cl)c1C(=O)O`: the result in assay [2], in assay [12], in [3], in assay [4], in assay [5] and in assay [7] was inactive. For the same molecule, the molecule was classed as inactive in [13], in [8], in assay [9], in assay [10] and in [11].

`CC(C)CCCCCCc1ccc(O)cc1`: the result in [1], in assay [2], in assay [12], in assay [3], in assay [4] and in assay [14] was inactive. The result in [5], in assay [7], in assay [13], in [15], in assay [8] and in [9] was inactive. The call in assay [10] and in assay [11] was inactive.

Consider `CCC(C)OC(=O)N1CCCCC1CCO` (centres undefined), for which the result in assay [1], in assay [2], in [12], in assay [3], in assay [4] and in assay [5] was inactive. The result in assay [7], in assay [13], in assay [15], in assay [8], in assay [9] and in assay [10] was inactive. Further, the outcome in assay [16] and in assay [11] was inactive.

Consider `COC(=O)CSc1cc(N=c2sc(=O)n3n2CCCC3)c(F)cc1Cl`, for which the result in assay [1], in assay [2], in assay [12], in [3], in assay [4] and in assay [14] was inactive. The result in [5], in assay [7], in [13], in assay [8], in assay [10] and in assay [11] was inactive. Further, the AC50 in assay [9] was 25.6 µM (active).

Consider `N#CSCSc1nc2ccccc2s1`, for which the outcome in assay [1], in [12], in assay [3], in [4], in assay [14] and in [5] was inactive. For the same molecule, the molecule was classed as inactive in assay [7], in [13], in [8], in assay [9], in assay [10] and in [16]. The AC50 in [2] is 68.3 µM (active); in [11], 63.3 µM (active).

With `CCOC(=O)NCCOc1ccc(Oc2ccccc2)cc1`, the AC50 was 85.4 µM (active) in assay [1]; 50 µM (active) in [2]; 83.4 µM (active) in assay [3]; 96 µM (active) in assay [5]; 84.4 µM (active) in [9]; 71.2 µM (active) in assay [11]. Also, the result in assay [12], in [4], in [7], in assay [8], in assay [10] and in [16] was inactive.
